# Results from PubChem BioAssay AID651793 (National Center for Advancing Translational Sciences (NCATS), 2012).
# Records with an inconclusive call do not appear. Active and inactive are the calls of the source. The call rests on the fitted dose curve; in most records, active means well fitted inhibition curve with a large enough effect; inconclusive means small, poorly fitted or top-dose-only effect; inactive means flat fitted curve, though single readings scatter.
# Assay: InCell qHTS Assay for Inhibitors of the mTORC1 Signaling Pathway in WT MEF Cells: Hit Validation
# Conditions: WT MEF phospho-rpS6 immunofluorescence, Acumen, 24 h; series mostly up to 38.3 µM
# Text: The mammalian target of rapamycin (mTOR) is an intracellular serine/threonine kinase Aberrant regulation of mTOR signaling plays a causative role in a number of human diseases, including cancer, benign tumors such as lymphangioleiomyomatosis (LAM) and Tuberous Sclerosis Complex (TSC), and metabolic diseases such as diabetes and obesity. This project aims to identify inhibitors of ribosomal protein S6 (rpS6) phosphorylation. The phosphorylation of rpS6 is a key event downstream of mTOR activation. The assay uses a phospho-specific antibody of phospho-rpS6 to detect inhibitors of mTOR activation. Mutations in the Tsc1 and Tsc2 genes are the underlying genetic lesions responsible for TSC, causing constitutive activation of the mTORC1 pathway and leading to profound effects on cell metabolism. Aberrant metabolism in cancer has recently received significant attention as a target to develop therapeutic agents in the treatment of cancer.1 As Tsc2-/- cells have lost the ability to respond to energy and growth factor deprivation, these cells are unable to properly down regulate cellular biosynthetic processes in response to metabolic stress, and are thus extremely sensitive to glucose deprivation-induced death.2 A central goal of this project is to explore the unique cell survival and metabolic properties of cells with Tsc1 or Tsc2 by screening for compounds that selectively target the Tsc2-/- MEFs by screening both Tsc2-/- and WT MEF cell lines. We hope to better understand these aspects of TSC physiology in order to exploit them for therapeutic benefit. NIH Molecular Libraries Probe Production Centers Network [MLPCN] NIH Chemical Genomics Center [NCGC] MLPCN Grant: NS059428 Assay Submitter (PI): Blenis, John; Harvard University
# For quantitative high throughput analysis of mTORC1 signaling, we developed a cell-based assay for immuno-fluorescence based detection of rpS6 phosphorylation on the Acumen Explorer that will be used a platform for the primary small molecule screen. Mouse embryonic fibroblasts (MEFs) are cultured in 1536-well plates using DMEM + 10% FBS. Twenty-four hrs after plating, test compounds (solubilized in DMSO) are delivered and incubated with the cells for 24 hrs at 37 degree Celsius. Following the incubation, media with compound is aspirated and the cells are fixed in 4% paraformaldehyde (PFA) containing PBS + 0.2% TX-100. Next, PFA is aspirated, cells are washed two times with PBS plus 0.2% TX-100 and the cells are blocked for 1 hr at room temperature (blocking buffer: LiCOR Blocking Buffer plus 0.2% TX-100). This is followed by aspiration and staining with Alexa-488 conjugated-phospho-rpS6 Ser235/236 antibody for 2 hours at room temperature (Cell Signaling Technology # 4803, 1:50 dilution in blocking buffer). Cells are washed two times with PBS plus 0.2% TX-100, and stained with 10 uM propidium iodide (PI) for 20-25 minutes for cell number measurement (1:500 dilution of Hoescht staining is also added for IN Cell imaging). The plates are scanned on the Acumen Explorer laser scanning instrument (TTP Labtech) using the 488nm laser for simultaneous excitation of the Alexa-488 and PI. The fluorescence emission from the Alexa-488 conjugated rpS6 phospho-235/236 antibody staining is selected using a […] band pass filter. Fluorescence emission from the PI stain is selected using a 575-640 nm band pass filter. The normalized phospho-S6 staining is calculated as the ratio of the integrated Alexa 488 intensity divided by the integrated PI intensity for the single concentration rapamycin control (7.5 nM) and DMSO columns. […] Inhibition of the pathway is defined based on the normalized phospho-S6 intensity in rapamycin treated cells. […]
row,SMILES,Potency
1,CCOc1ccc(Nc2nc(Nc3ccc(OCC)cc3)nc(N3CCOCC3)n2)cc1,inactive
2,O=C1CC(c2ccccc2)Cc2[nH]c(=O)c(-c3nc(-c4cccc(Cl)c4)cs3)cc21 (configuration not stated),inactive
3,COc1cc(-c2nc3ncccn3c2Nc2ccc(C)cc2C)ccc1O,inactive
4,C=CCNC1=C2C[C@@H](C)C[C@H](OC)[C@H](O)[C@@H](C)/C=C(\C)[C@H](OC(N)=O)[C@@H](OC)/C=C\C=C(/C)C(=O)NC(=CC1=O)C2=O,0.252 µM (active)
5,CCN1CCN(c2cc(C)c3cc(NC(=O)c4cc(OC)cc(OC)c4)ccc3n2)CC1,inactive
6,CCN(CC)c1cc(C)c2cc(NC(=O)/C=C/c3cc(OC)c(OC)c(OC)c3)ccc2n1,22.5 µM (active)
7,COc1ccccc1Nc1c2c(nc3ccc(NC(=O)c4cccc(OC)c4OC)cc13)CCCC2,17.9 µM (active)
8,Cc1c(C(=O)OCCOc2ccccc2)[nH]c2c1C(=O)CC(c1ccccc1Cl)C2 (configuration not stated),inactive
9,Cc1cc(N2CCCCC2)nc2ccc(NC(=O)/C=C/c3ccccc3OC(C)C)cc12,inactive
10,O=C1CC(c2ccccc2)Cc2[nH]c(=O)c(-c3nc(-c4ccc(Cl)cc4)cs3)cc21 (configuration not stated),inactive
11,COc1ccc(Nc2c3c(nc4ccc(NC(=O)/C=C/c5cccc(OC)c5OC)cc24)CCCC3)cc1OC,8.95 µM (active)
12,CCCCc1ccc(C(=O)Nc2ccc3nc(N4CCN(CC)CC4)cc(C)c3c2)cc1,8.95 µM (active)
13,CCN1CCN(c2cc(C)c3cc(NC(=O)c4cccc(Cl)c4)ccc3n2)CC1,inactive
14,COc1ccccc1Nc1c2c(nc3ccc(NC(=O)/C=C/c4cc(OC)c(OC)c(OC)c4)cc13)CCCC2,2.52 µM (active)
15,CCOc1ccc(C2CC(=O)c3c([nH]c(C(=O)OCc4ccccc4)c3C)C2)cc1 (configuration not stated),inactive
16,COc1ccc(OC)c(C2CC(=O)c3c([nH]c(C(=O)OCc4ccc(C)cc4)c3C)C2)c1 (configuration not stated),inactive
17,COc1cc(NC(=O)c2cccc(F)c2)ccc1NC(=O)c1cc2ccccc2o1,8.95 µM (active)
18,CCCOc1ccc(C(=O)Nc2ccc(NC(=O)c3ccccc3)c(C)c2)cc1,6.34 µM (active)
19,CCN1CCN(c2cc(C)c3cc(NC(=O)/C=C/c4ccc(OCCC(C)C)cc4)ccc3n2)CC1,3.18 µM (active)
20,Cc1cc(N2CCN(C)CC2)nc2ccc(NC(=O)c3ccc(C(C)(C)C)cc3)cc12,15.9 µM (active)
21,COc1ccc(/C=C/C(=O)Nc2ccc3nc4c(c(Nc5ccc(OC)c(OC)c5)c3c2)CCCC4)cc1,11.3 µM (active)
22,CCN1CCN(c2cc(C)c3cc(NC(=O)/C=C/c4ccc(C)cc4)ccc3n2)CC1,inactive
23,Cc1cccc(Nc2nc(Nc3cccc(C)c3)nc(N3CCOCC3)n2)c1,20 µM (active)
24,CCOc1ccc(/C=C/C(=O)Nc2ccc3nc(N(CC)CC)cc(C)c3c2)cc1OC,10 µM (active)
25,COc1ccccc1Nc1c2c(nc3ccc(NC(=O)c4ccc(N(C)C)cc4)cc13)CCCC2,5.65 µM (active)
26,CCCOc1ccc(C(=O)Nc2ccc(NC(=O)c3ccccc3)c(Br)c2)cc1,10 µM (active)
27,COc1cc(Nc2nc(-c3ccc(OC)c(OC)c3)nc3ccccc23)cc(OC)c1,inactive
